# According to PubChem BioAssay (Tox21):
# Records with an inconclusive call do not appear. A call without a number means that no potency is given here. Values without a mark were called inactive. Calls of active or inactive are those of the source. Unless noted, the call rests on the fitted dose curve; in most records, active means well fitted curve in the direction sought with a large enough effect in the repeat runs; inconclusive means weak or mixed curves; inactive means no such curve, though single readings can be large; an effect the other way counts as inactive or inconclusive.
# Tests used:
# [1] = qHTS assay to identify small molecule antagonists of the thyroid receptor (TR) signaling pathway - cell viability counter screen (AID 743064); further: nearly all actives have a fitted effect of over 50% in size; further: potency means the concentration at half of the fitted maximal effect
# Outline: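 GH3.TRE-Luc cells, 4 h pre-plating; cpd + T3 1 nM final; 37 °C 23.5 h; CellTiter-Fluor 30 min; fluorescence read.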
# [2] = test system: thyroid hormone receptor (rat, GH3 cells); assay: qHTS assay to identify small molecule agonists of the thyroid receptor (TR) signaling pathway (AID 743066; calls by dose curve)
# [3] = qHTS assay to identify small molecule antagonists of the estrogen receptor alpha (ER-alpha) signaling pathway - cell viability counter screen (AID 743074; calls by dose curve; further: nearly all actives have a fitted effect of over 45% in size)
# [4] = qHTS assay to identify small molecule antagonists of the estrogen receptor alpha (ER-alpha) signaling pathway using the BG1 cell line - cell viability counter screen (AID 743081);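 further: compound given together with 17beta-estradiol as the ER stimulus; nearly all actives have a fitted effect of over 45% in size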
# Aromatase (Homo sapiens) = Aromatase (Homo sapiens) (UniProt P11511); assay: qHTS assay to identify aromatase inhibitors (AID 743083); further: nearly all actives have a fitted effect of over 55% in size; further: potency means the concentration at half of the fitted maximal effect
# Aromatase (Homo sapiens), sequence (P11511 whole entry, looked up): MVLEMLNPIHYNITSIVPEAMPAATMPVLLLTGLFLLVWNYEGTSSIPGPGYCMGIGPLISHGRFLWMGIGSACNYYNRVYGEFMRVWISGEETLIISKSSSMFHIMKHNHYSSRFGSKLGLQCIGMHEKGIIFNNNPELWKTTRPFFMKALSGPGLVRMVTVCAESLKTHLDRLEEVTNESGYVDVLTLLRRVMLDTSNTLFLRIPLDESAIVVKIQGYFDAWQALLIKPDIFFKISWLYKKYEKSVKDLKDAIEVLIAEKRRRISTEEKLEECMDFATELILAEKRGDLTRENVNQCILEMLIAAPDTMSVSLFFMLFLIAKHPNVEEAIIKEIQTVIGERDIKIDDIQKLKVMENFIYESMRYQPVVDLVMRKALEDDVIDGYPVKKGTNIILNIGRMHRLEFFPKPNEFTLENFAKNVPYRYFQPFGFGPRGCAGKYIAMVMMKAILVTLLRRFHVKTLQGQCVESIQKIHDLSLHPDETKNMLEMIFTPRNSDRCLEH
# [5] = qHTS assay to identify aromatase inhibitors - cell viability counter screen (AID 743084);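 further: cells stimulated with testosterone during compound exposure; nearly all actives have a fitted effect of over 55% in size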; further: potency means the concentration at half of the fitted maximal effect
# [6] = biological target: Aryl hydrocarbon receptor (Homo sapiens) (UniProt P35869); assay: qHTS assay to identify small molecule that activate the aryl hydrocarbon receptor (AhR) signaling pathway (AID 743085); further: nearly all actives have a fitted effect of over 15% in size; further: potency means the concentration at half of the fitted maximal effect;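 on activation: HG2L7.5c1 human HepG2 liver cells with stably integrated DRE-driven firefly reporter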
# Aryl hydrocarbon receptor (Homo sapiens), sequence (P35869 whole entry, looked up): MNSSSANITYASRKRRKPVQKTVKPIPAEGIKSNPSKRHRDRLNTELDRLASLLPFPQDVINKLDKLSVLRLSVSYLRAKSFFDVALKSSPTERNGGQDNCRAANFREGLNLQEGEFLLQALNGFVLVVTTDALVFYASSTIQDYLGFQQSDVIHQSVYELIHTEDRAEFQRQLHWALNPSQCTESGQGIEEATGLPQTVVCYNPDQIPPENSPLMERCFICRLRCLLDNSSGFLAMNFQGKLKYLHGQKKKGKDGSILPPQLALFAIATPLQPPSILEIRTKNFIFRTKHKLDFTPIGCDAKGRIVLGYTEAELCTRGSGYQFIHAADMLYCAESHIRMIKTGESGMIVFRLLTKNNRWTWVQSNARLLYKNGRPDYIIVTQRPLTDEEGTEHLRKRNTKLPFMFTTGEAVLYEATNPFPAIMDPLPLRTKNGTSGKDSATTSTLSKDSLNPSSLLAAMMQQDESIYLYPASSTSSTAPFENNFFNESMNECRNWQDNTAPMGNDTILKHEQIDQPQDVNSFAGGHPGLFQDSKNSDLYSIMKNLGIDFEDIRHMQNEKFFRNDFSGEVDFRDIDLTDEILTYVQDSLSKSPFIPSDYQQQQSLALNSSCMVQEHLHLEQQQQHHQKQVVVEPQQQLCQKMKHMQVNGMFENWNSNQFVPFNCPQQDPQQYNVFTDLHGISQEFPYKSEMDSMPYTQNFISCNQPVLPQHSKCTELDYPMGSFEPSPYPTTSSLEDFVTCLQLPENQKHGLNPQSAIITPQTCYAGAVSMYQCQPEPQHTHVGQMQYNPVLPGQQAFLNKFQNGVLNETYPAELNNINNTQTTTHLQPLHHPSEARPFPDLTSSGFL
# Outline: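 Luminescence read-out: ONE-Glo reagent, 30 min at room temperature, in HG2L7.5c1 HepG2 reporter cells treated 24 h at 37C. Viability was measured beforehand by CellTiter-Fluor fluorescence after 30 min at 37C.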
# [7] = qHTS assay to identify small molecule that activate the aryl hydrocarbon receptor (AhR) signaling pathway - cell viability counter screen (AID 743086); further: nearly all actives have a fitted effect of over 45% in size; further: potency means the concentration at half of the fitted maximal effect
# Outline: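 HepG2-AhR-luc (HG2L7.5c1) cells, 4000/well, treated 24 h at 37 C with compound; viability measured as CellTiter-Fluor fluorescence after 30 min in the same wells as the luciferase read.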
# [8] = biological target: Peroxisome proliferator-activated receptor gamma (Homo sapiens) (UniProt P37231); assay: qHTS assay to identify small molecule agonists of the peroxisome proliferator-activated receptor gamma (PPARg) signaling pathway (AID 743094; active means well fitted activation curve with a large enough effect in the signal ratio in the repeat runs, not every such curve was filed as active; the % refers to the signal ratio)
# Peroxisome proliferator-activated receptor gamma (Homo sapiens), sequence (P37231 whole entry, looked up): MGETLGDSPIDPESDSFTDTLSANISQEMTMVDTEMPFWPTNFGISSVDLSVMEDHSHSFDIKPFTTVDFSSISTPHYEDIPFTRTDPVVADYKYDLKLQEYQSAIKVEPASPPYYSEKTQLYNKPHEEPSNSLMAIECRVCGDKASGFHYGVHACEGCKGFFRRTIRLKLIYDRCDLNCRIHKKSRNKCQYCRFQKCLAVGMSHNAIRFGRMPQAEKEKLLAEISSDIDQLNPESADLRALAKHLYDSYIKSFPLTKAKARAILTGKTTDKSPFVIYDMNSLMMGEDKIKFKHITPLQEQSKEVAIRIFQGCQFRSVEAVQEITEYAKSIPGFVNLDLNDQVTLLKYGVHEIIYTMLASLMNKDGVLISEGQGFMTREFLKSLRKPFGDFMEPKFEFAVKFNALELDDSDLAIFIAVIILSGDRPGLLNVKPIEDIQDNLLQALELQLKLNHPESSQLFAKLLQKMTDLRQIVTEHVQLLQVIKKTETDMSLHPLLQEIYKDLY
# Outline: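 Cells from the PPARg UAS-bla HEK293H line are plated and incubated 5 h at 37C. Compounds in DMSO are pinned in and left 17 h at 37C. LiveBLAzer B/G substrate is then added for 1 h at room temperature before fluorescence is measured.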
# [9] = qHTS assay to identify small molecule phospholipidosis (PLD) inducers (AID 1259344; active means well fitted curve in the direction sought with a large enough effect; an effect the other way counts as inactive or inconclusive)
# Outline: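 Image-based: LipidTOX Red pit count/intensity per well and per cell; HepG2, 24 h compound at 37 C, PFA fixation, Hoechst counterstain.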
# [10] = qHTS assay to identify small molecule antagonists of the thyroid receptor (TR) signaling pathway (AID 743065); further: nearly all actives have a fitted effect of over 55% in size; further: potency means the concentration at half of the fitted maximal effect
# Outline: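 GH3.TRE-Luc rat pituitary cells (two TREs driving luciferase) were dosed with compound, then stimulated with 1 nM T3 (final) for 23.5 h at 37 C. ONE-Glo luminescence was the read-out, with CellTiter-Fluor fluorescence as the cytotoxicity counter-screen.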
# [11] = biological target: Estrogen receptor (Homo sapiens) (UniProt P03372); assay: qHTS assay to identify small molecule agonists of the estrogen receptor alpha (ER-alpha) signaling pathway (AID 743075; calls by dose curve)
# Estrogen receptor (Homo sapiens), sequence (P03372 whole entry, looked up): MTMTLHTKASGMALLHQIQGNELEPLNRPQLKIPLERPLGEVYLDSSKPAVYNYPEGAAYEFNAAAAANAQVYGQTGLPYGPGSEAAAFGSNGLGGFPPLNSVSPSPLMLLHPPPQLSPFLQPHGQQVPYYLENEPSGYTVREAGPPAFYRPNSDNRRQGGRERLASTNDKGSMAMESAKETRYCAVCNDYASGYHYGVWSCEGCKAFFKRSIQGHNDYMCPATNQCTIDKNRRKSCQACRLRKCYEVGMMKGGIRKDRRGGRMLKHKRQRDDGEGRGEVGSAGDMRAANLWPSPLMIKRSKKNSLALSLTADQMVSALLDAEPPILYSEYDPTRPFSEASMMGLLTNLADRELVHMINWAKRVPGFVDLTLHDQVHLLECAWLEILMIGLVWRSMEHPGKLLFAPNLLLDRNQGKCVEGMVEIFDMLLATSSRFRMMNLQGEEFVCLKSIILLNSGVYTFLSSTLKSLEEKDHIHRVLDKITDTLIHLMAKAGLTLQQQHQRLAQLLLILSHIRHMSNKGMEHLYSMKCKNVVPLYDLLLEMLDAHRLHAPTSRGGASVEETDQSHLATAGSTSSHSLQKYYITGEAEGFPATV
# [12] = biological target: Estrogen receptor (Homo sapiens) (UniProt P03372); assay: qHTS assay to identify small molecule agonists of the estrogen receptor alpha (ER-alpha) signaling pathway using the BG1 cell line (AID 743079); settings: BG1Luc4E2 cells, ERE-luciferase agonist, 22 h; activation: at 70.3 µM (top of the series); further: nearly all actives have a fitted effect of over 20% in size
# [13] = qHTS assay to identify small molecule antagonists of the estrogen receptor alpha (ER-alpha) signaling pathway using the BG1 cell line (AID 743080; calls by dose curve;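 further: BG1 cells stimulated with 17beta-estradiol alongside compound; nearly all actives have a fitted effect of over 25% in size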)
# Outline: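 BG1-Luc-4E2 cells (endogenous full-length ER-alpha, stable 4×ERE-luciferase) were starved 5 days in phenol-red-free medium with 10% charcoal-stripped FBS, plated 24 h, then given compound plus 17beta-estradiol for 21.5 h at 37 C; ONE-Glo luminescence read after 30 min.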
# [14] = biological target: Estrogen receptor (Homo sapiens) (UniProt P03372); assay: qHTS assay to identify small molecule antagonists of the estrogen receptor alpha (ER-alpha) signaling pathway (AID 743069; active means well fitted curve in the direction sought with a large enough effect in the signal ratio in the repeat runs, not every such curve was filed as active; the % refers to the signal ratio)
# Outline: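 In this cell-based reporter format, GripTite HEK293 cells harbouring ER-alpha-UAS-bla were grown overnight with 2% charcoal-stripped FBS, dosed with DMSO-dissolved compounds, then challenged with 17beta-estradiol. After 18 hr at 37C, beta-lactamase activity was detected by FRET fluorescence.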
SMILES,Potency [1],Potency [2],Potency [3],Potency [4],Potency (Aromatase (Homo sapiens)),Potency [5],Potency [6],Potency [7],Potency [8],PLD induction [9],Potency [10],Potency [11],Potency [9],Potency [12],Potency [13],Potency [14]
CN[C@@H]1CCc2[nH]c3ccc(C(N)=O)cc3c2C1,inactive,inactive,inactive,inactive,inactive,inactive,inactive,inactive,inactive,-1.34% [at 1.53 µM],–,–,–,–,–,–
O=C(Nc1ccc(Br)cc1)c1cc(Br)c(Br)s1,18.8 µM (active),–,–,inactive,inactive,inactive,16.8 µM (active),–,inactive,–,13.3 µM (active),inactive,inactive,–,–,–
C[C@@H]1C[C@H]2C3C[C@H](F)C4=CC(=O)C=CC4(C)[C@@]3(F)[C@@H](O)CC2(C)[C@@]1(O)C(=O)COC(=O)C(C)(C)C (stereo partly drawn),inactive,inactive,inactive,inactive,inactive,inactive,–,–,inactive,–,–,inactive,inactive,inactive,–,–
O=P(O)(O)C(Sc1ccc(Cl)cc1)P(=O)(O)O,inactive,inactive,inactive,–,inactive,inactive,inactive,inactive,inactive,–,inactive,–,inactive,–,–,–
CCOC(=O)[C@H](CCc1ccccc1)N[C@@H](C)C(=O)N1CC2(C[C@H]1C(=O)O)SCCS2,inactive,inactive,–,inactive,inactive,inactive,inactive,inactive,inactive,–,inactive,–,inactive,–,–,–
C/C1=C2N=C(/C=C3N=C(/C(C)=C4\[N-]C(C(CC(N)=O)C4(C)CCC(=O)NCC(C)OP(=O)([O-])OC4C(CO)OC(n5cnc6cc(C)c(C)cc65)C4O)C4(C)N=C1C(CCC(N)=O)C4(C)CC(N)=O)C(CCC(N)=O)C\3(C)C)C(CCC(N)=O)C/2(C)CC(N)=O.[CH3-].[Co+3] (stereo not drawn),29.8 µM (active),inactive,–,–,13.3 µM (active),23.7 µM (active),inactive,26.6 µM (active),inactive,–,11.9 µM (active),–,inactive,–,–,–
C#C[C@]1(OC(C)=O)CC[C@H]2[C@@H]3CCC4=CC(=O)CC[C@@H]4[C@H]3CC[C@@]21C,inactive,inactive,–,inactive,–,–,–,inactive,inactive,1.06% [at 7.66 µM],9.44 µM (active),–,–,–,–,–
C=C1/C(=C\C=C2/CCC[C@]3(C)[C@@H]([C@H](C)OCCC(C)(C)O)CC[C@@H]23)C[C@@H](O)C[C@@H]1O,inactive,inactive,inactive,–,inactive,inactive,–,–,inactive,–,37.6 µM (active),–,inactive,–,–,–
C=C1C(=C/C=C2\CCC[C@]3(C)[C@@H]([C@H](C)/C=C/[C@H](C)C(C)C)CC[C@@H]23)C[C@@H](O)C[C@@H]1O,29.8 µM (active),inactive,–,–,–,–,–,inactive,–,–,29.8 µM (active),inactive,inactive,inactive,–,–
CN1CCN(CCCN2c3ccccc3Sc3ccccc32)CC1,13.3 µM (active),–,inactive,–,–,–,inactive,–,inactive,–,23.7 µM (active),inactive,inactive,inactive,inactive,–
O=C(O)[C@@H](O)[C@H](O)[C@H](O)[C@@H](O)C(=O)O (tested in a mixture with another compound),inactive,inactive,–,–,inactive,inactive,inactive,inactive,inactive,–,inactive,–,inactive,–,–,–
O.O=C([O-])CC([S-])C(=O)[O-].[Au+].[Na+].[Na+] (stereo not drawn),inactive,inactive,inactive,inactive,inactive,inactive,inactive,–,–,–,–,inactive,inactive,inactive,inactive,inactive
CC1(C)C2CC[C@]3(C)[C@H](C(=O)C=C4[C@@H]5C[C@@](C)(C(=O)O)CC[C@]5(C)CC[C@]43C)[C@@]2(C)CC[C@@H]1O[C@H]1O[C@H](C(=O)O)[C@@H](O)[C@H](O)[C@H]1O[C@@H]1O[C@H](C(=O)O)[C@@H](O)[C@H](O)[C@H]1O (stereo partly drawn),inactive,inactive,inactive,inactive,inactive,inactive,inactive,inactive,–,0.435% [at 7.66 µM],–,–,–,–,–,–
O=C(O)c1cc2ccccc2c(Cc2c(O)c(C(=O)O)cc3ccccc23)c1O,inactive,inactive,inactive,–,inactive,inactive,–,inactive,inactive,–,inactive,–,inactive,–,–,–
CCCCCCCCCCCCCCCCCC(=O)[O][Al],inactive,inactive,–,inactive,inactive,inactive,inactive,inactive,–,–,–,inactive,inactive,inactive,inactive,inactive
COc1ccc(C2NC(=S)N3C(c4ccc(OC)c(OC)c4)NC(=S)N23)cc1OC (stereo not drawn),0.188 µM (active),–,inactive,inactive,0.168 µM (active),0.188 µM (active),inactive,0.211 µM (active),inactive,-4.32% [at 7.66 µM],0.0841 µM (active),inactive,–,inactive,–,–
N[C@@H](C(=O)N[C@@H]1C(=O)N2C(C(=O)O)=C(Cl)CC[C@H]12)c1ccccc1,inactive,inactive,inactive,–,inactive,inactive,inactive,inactive,inactive,–,–,inactive,inactive,inactive,–,–
